In PubChem BioAssay (EPA / NIEHS):
The source made the active and inactive calls. How the source made its calls: active means hit-call score of the fitted dose curve at least 0.9, where 1 is the maximum; inactive means score below 0.9.

experiment: APR_HepG2_CellCycleArrest_24hr: Apredica 24-hour HepG2 Assay for Cell Cycle Arrest (AID 2282905); conditions: imaging, actives raise or lower the signal;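 further: cell cycle arrest scored as ratio of 2N to 4N nuclear DNA content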
Summary of the method: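 HepG2, 24 hr dosing, 10-pt 0.39–200 uM in duplicate, 0.5% DMSO. Fixed 3.7% formaldehyde, permeabilized 0.5% Triton X-100, Hoechst 33342 2 ug/mL. Imaged 20x; nuclear DNA content quantified; bidirectional fit vs DMSO.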

outcome, inactive:
CCCCCCCCCCCCOS(=O)(=O)O
CCCCCCCCCCCCCCC
OCC(CO)(CBr)CBr
CCCCC(CC)C(=O)O (configuration not stated)
CN(Cc1cnc2nc(N)nc(N)c2n1)c1ccc(C(=O)N[C@@H](CCC(=O)O)C(=O)O)cc1
O=C1NS(=O)(=O)c2ccccc21
CCCCC=O
N=C(N)c1ccc(OCCCCCOc2ccc(C(=N)N)cc2)cc1

AC50, active:
Cc1[nH]nc2c1N=C(c1ccccc1Cl)c1cc([N+](=O)[O-])ccc1N2 0.364 µM

experiment: APR_HepG2_NuclearSize_24hr: Apredica 24-hour HepG2 Assay for Nuclear Size (AID 2282907); conditions: high-content imaging, actives raise or lower the signal
Summary of the method: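 HepG2, 24 hr dosing, 10-pt 0.39–200 uM, duplicates, 0.5% DMSO final; 3.7% formaldehyde fix, 0.5% Triton X-100; Hoechst 33342 nuclear stain; ArrayScan HCS, Cell Cycle analysis → nuclear size; bidirectional fit vs DMSO.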

outcome, inactive:
CCCCCCCCCCCCOS(=O)(=O)O
CCCCCCCCCCCCCCC
OCC(CO)(CBr)CBr
CCCCC(CC)C(=O)O (configuration not stated)
CN(Cc1cnc2nc(N)nc(N)c2n1)c1ccc(C(=O)N[C@@H](CCC(=O)O)C(=O)O)cc1
O=C1NS(=O)(=O)c2ccccc21
CCCCC=O
N=C(N)c1ccc(OCCCCCOc2ccc(C(=N)N)cc2)cc1

AC50, active:
Cc1[nH]nc2c1N=C(c1ccccc1Cl)c1cc([N+](=O)[O-])ccc1N2 0.512 µM

experiment: APR_HepG2_CellLoss_24hr: Apredica 24-hour HepG2 Assay for Cell Loss (AID 2282908); conditions: high-content imaging;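 on AC50: fit in both directions so a hit may be cell loss or gain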
Summary of the method: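 10-pt dose, 0.39–200 uM, n=2/plate; DMSO 0.5% v/v final as negative control. Fix 3.7% formaldehyde 30 min RT, permeabilize 0.5% Triton X-100, stain Hoechst 33342 2 ug/mL, image 20x. Nuclear count, bidirectional fit vs DMSO.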

outcome, inactive:
CCCCCCCCCCCCOS(=O)(=O)O
CCCCCCCCCCCCCCC
O=C(c1ccccc1)c1ccccc1
OCC(CO)(CBr)CBr
CCCCC(CC)C(=O)O (configuration not stated)
CN(Cc1cnc2nc(N)nc(N)c2n1)c1ccc(C(=O)N[C@@H](CCC(=O)O)C(=O)O)cc1
O=C1NS(=O)(=O)c2ccccc21
CC(=O)Nc1ccc(O)cc1
CN(C)CCOC(c1ccccc1)c1ccccc1
CCCCC=O
CS(=O)(=O)c1ccc([C@@H](CC2CCCC2)C(=O)Nc2cnccn2)cc1Cl

AC50, active:
CCCCc1oc2ccccc2c1C(=O)c1cc(I)c(OCCN(CC)CC)c(I)c1 43.8 µM
O=C(CCCN1CCC(O)(c2ccc(Cl)cc2)CC1)c1ccc(F)cc1 87.4 µM
Cc1[nH]nc2c1N=C(c1ccccc1Cl)c1cc([N+](=O)[O-])ccc1N2 0.0391 µM
N=C(N)c1ccc(OCCCCCOc2ccc(C(=N)N)cc2)cc1 9.33 µM

experiment: APR_HepG2_MicrotubuleCSK_24hr: Apredica 24-hour HepG2 Assay for Microtubule CSK Stabilty (AID 2282909); conditions: HepG2 microtubule cytoskeleton imaging, actives raise or lower the signal
Summary of the method: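 Human liver HepG2, 24 h dosing, 0.39–200 uM ×10 conc, dup, 0.5% DMSO. 3.7% formaldehyde fix, 0.5% Triton perm, anti-alpha-tubulin (1:200)/Cy5 secondary + Hoechst. HCS imaging, 6 fields/well; gain/loss fit vs DMSO.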

outcome, inactive:
CCCCCCCCCCCCOS(=O)(=O)O
CCCCCCCCCCCCCCC
OCC(CO)(CBr)CBr
CCCCC(CC)C(=O)O (configuration not stated)
CN(Cc1cnc2nc(N)nc(N)c2n1)c1ccc(C(=O)N[C@@H](CCC(=O)O)C(=O)O)cc1
O=C1NS(=O)(=O)c2ccccc21
Cc1[nH]nc2c1N=C(c1ccccc1Cl)c1cc([N+](=O)[O-])ccc1N2
CCCCC=O

AC50, active:
N=C(N)c1ccc(OCCCCCOc2ccc(C(=N)N)cc2)cc1 32.6 µM

experiment: APR_HepG2_MitoticArrest_24hr: Apredica 24-hour HepG2 Assay for Mitotic Arrest (AID 2282910); conditions: high-content imaging, actives raise or lower the signal
Summary of the method: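 HepG2 human liver cells were exposed to compounds at 0.39–200 uM (10 concentrations, duplicate) in 0.5% v/v DMSO for 24 hr, then fixed and immunostained for phospho-histone H3 with Hoechst 33342. Mitotic arrest came from HCS fluorescent imaging, fitted bidirectionally against DMSO.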

outcome, inactive:
CCCCCCCCCCCCOS(=O)(=O)O
CCCCCCCCCCCCCCC
O=C(c1ccccc1)c1ccccc1
OCC(CO)(CBr)CBr
CCCCC(CC)C(=O)O (configuration not stated)
CN(Cc1cnc2nc(N)nc(N)c2n1)c1ccc(C(=O)N[C@@H](CCC(=O)O)C(=O)O)cc1
O=C1NS(=O)(=O)c2ccccc21
Cc1[nH]nc2c1N=C(c1ccccc1Cl)c1cc([N+](=O)[O-])ccc1N2
CC(=O)Nc1ccc(O)cc1
CN(C)CCOC(c1ccccc1)c1ccccc1
CCCCC=O
CS(=O)(=O)c1ccc([C@@H](CC2CCCC2)C(=O)Nc2cnccn2)cc1Cl

AC50, active:
CCCCc1oc2ccccc2c1C(=O)c1cc(I)c(OCCN(CC)CC)c(I)c1 15.7 µM
O=C(CCCN1CCC(O)(c2ccc(Cl)cc2)CC1)c1ccc(F)cc1 34.5 µM
N=C(N)c1ccc(OCCCCCOc2ccc(C(=N)N)cc2)cc1 30 µM

experiment: APR_HepG2_MitoMass_24hr: Apredica 24-hour HepG2 Assay for Mitochondrial Mass (AID 2282912); conditions: high-content imaging, actives raise or lower the signal
Summary of the method: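 Mitochondrial mass is read as MitoTracker Red fluorescence intensity from automated imaging, with bidirectional curve fitting relative to DMSO. HepG2 cells received compound (0.39–200 uM, 0.5% DMSO final) for 24 hr and were dye-loaded (250 nM, 30 min) before formaldehyde fixation.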

outcome, inactive:
CCCCCCCCCCCCOS(=O)(=O)O
CCCCCCCCCCCCCCC
O=C(c1ccccc1)c1ccccc1
OCC(CO)(CBr)CBr
CCCCC(CC)C(=O)O (configuration not stated)
CN(Cc1cnc2nc(N)nc(N)c2n1)c1ccc(C(=O)N[C@@H](CCC(=O)O)C(=O)O)cc1
O=C1NS(=O)(=O)c2ccccc21
CC(=O)Nc1ccc(O)cc1
CN(C)CCOC(c1ccccc1)c1ccccc1
CCCCC=O
CS(=O)(=O)c1ccc([C@@H](CC2CCCC2)C(=O)Nc2cnccn2)cc1Cl

AC50, active:
CCCCc1oc2ccccc2c1C(=O)c1cc(I)c(OCCN(CC)CC)c(I)c1 20.7 µM
O=C(CCCN1CCC(O)(c2ccc(Cl)cc2)CC1)c1ccc(F)cc1 46 µM
Cc1[nH]nc2c1N=C(c1ccccc1Cl)c1cc([N+](=O)[O-])ccc1N2 1.09 µM
N=C(N)c1ccc(OCCCCCOc2ccc(C(=N)N)cc2)cc1 30 µM
